# CYP2C9 inh = blocks human cytochrome P450 2C9 | CYP2C9 Supersomes, luciferin-H conversion, luminescence | inhibition, % at 5 µM | 96,000 tested, 20% active | AID 777;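 active = blocking of liver enzyme CYP2C9 beyond about 50% at 5 µM, limit read from the data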
# sEH activator = increases human soluble epoxide hydrolase activity; purified human sEH enzymatic activity, activator screen; 91,000 tested, 0.04% active; P34913; activation, % at 2 µM; in the data active = activation above about 37%
# sEH inh = inhibitors of human soluble epoxide hydrolase; P34913; recombinant human sEH enzymatic activity assay; inhibition, % at 2 µM; 91,000 tested, 0.34% active; AID 707; in the data active = inhibition above about 80%
# CYP2C9 activ = activators of human CYP2C9 | P11712 | recombinant CYP2C9, luciferin-H conversion, luminescence; hits give high values; factor 1 = untreated enzyme, 0 = blocked | activation factor at 5 µM | 96,000 tested, 1.4% active;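 active = activation factor of 2 or more for CYP2C9 at a 5 µM dose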;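 also: 0 = sulfaphenazole-blocked wells and 1 = vehicle-only wells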
# CYP2C19 inhib = blocks human cytochrome P450 2C19 | P33261 | CYP2C19 Supersomes, luciferin-H EGE luminescence, 30 min | inhibition, % at 5 µM | 96,000 tested, 21% active | AID 778;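 active = CYP2C19 inhibition above a set limit at 5 µM in the primary screen, cut at about 50% in these data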;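 also: plate controls were negative control wells for no effect and 2.5 mM tranylcypromine positive control for full effect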
# Target sequence (P33261 whole entry, looked up): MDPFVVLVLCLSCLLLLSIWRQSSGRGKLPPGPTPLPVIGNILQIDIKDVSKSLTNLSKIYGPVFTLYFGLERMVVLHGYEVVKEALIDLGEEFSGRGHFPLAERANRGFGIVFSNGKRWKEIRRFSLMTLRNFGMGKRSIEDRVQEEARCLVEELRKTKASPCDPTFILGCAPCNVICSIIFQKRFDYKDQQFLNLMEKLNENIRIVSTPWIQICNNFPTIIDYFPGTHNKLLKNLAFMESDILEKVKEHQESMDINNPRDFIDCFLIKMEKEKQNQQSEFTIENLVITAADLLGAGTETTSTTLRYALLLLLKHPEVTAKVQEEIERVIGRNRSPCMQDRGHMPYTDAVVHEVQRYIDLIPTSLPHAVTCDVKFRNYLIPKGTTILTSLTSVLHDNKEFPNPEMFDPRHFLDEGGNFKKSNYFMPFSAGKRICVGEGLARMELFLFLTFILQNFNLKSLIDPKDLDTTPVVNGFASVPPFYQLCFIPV
# CYP2C19 act = cytochrome P450 2C19 (human) activation; P33261; AID 1025; 96,000 tested, under 10 active; recombinant CYP2C19, luciferin-H EGE luminescence; hits give high values; 0 = fully inhibited enzyme, 1 = untreated enzyme; activation factor at 5 µM;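 active = activation factor of at least 2 at 5 µM in the primary screen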;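 also: 0 = wells with 2.5 mM tranylcypromine and 1 = vehicle-only wells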
# * marks the source's active call; other numbers are inactive results; / = not tested or not shown. This is a sample that favours compounds with a hit; in the whole collection about 27% have one here.
SMILES,CYP2C9 inh,sEH activator,sEH inh,CYP2C9 activ,CYP2C19 inhib,CYP2C19 act
CCOC(=O)Cn1nc(C)n(-c2ccccc2)c1=O,6.5,-0.8,3.6,0.9,-11.9,1.1
CCCOc1nc(N)c(C#N)c(-c2ccccc2F)c1C#N,5.6,-16.9,13.2,0.9,38.1,0.6
C=CCn1c(=O)c2c(nc(Br)n2Cc2ccccc2Cl)n(C)c1=O,4.3,/,/,1,70.9*,0.3
Cc1ccccc1NC(=O)CCC(=O)OCCCC(F)(F)C(F)(F)F,9.7,-0.9,0.4,0.9,7.6,0.9
O=C(Nc1ccc(Cl)cc1)C(c1ccccc1)N(CCO)CCO (stereo unspecified),66.4*,-1.2,3.1,0.3,63.2*,0.4
Cn1c(=O)n(Cc2ccccc2)c(=O)c2c1nc1n2CCCN1Cc1ccccc1,1.4,18.6,-17.3,1,16.9,0.8
CCN(Cc1ccccc1)S(=O)(=O)c1ccc(S(=O)(=O)N2CCN(C)CC2)cc1,9.2,10.4,-10.8,0.9,4.8,1
CCN(c1ccccc1)S(=O)(=O)c1ccc(F)cc1,24.8,-4.5,6.0,0.8,42.3,0.6
CCn1c(SCC(=O)N2CCCc3ccccc32)nnc1-c1ccoc1C,/,0.4,5.1,/,/,/
CC(NS(=O)(=O)c1ccccc1)C(N)=O (stereo unspecified),-23.0,-0.4,-5.1,1.2,-5.0,1.1
O=C(CNC(=O)c1ccc(Cl)cc1)NCCCn1ccnc1,79.4*,-7.6,8.9,0.2,85.2*,0.1
Cc1onc(-c2c(F)cccc2Cl)c1C(=O)N1C=CC(C(F)(F)Cl)=NCC1,29.3,9.1,-6.0,0.7,57.6*,0.4
O=C(c1ccco1)N(Cc1ccc([N+](=O)[O-])cc1)c1ccc(Cl)cc1,94.4*,-5.5,9.3,0.1,25.9,0.7
C=CCSc1nnc(C)n1-c1ccc(Cl)cc1,29.7,-6.5,9.1,0.7,51.7*,0.5
O=C(Cc1cccs1)Nc1cccc(C(=O)Nc2ccco2)c1,78.2*,-5.0,9.9,0.2,51.2*,0.5
O=C(CSc1nnc(SCc2ccc(Cl)cc2)s1)N1CCN(C(=O)c2ccco2)CC1,55.1*,1.9,0.9,0.4,5.5,0.9
N#Cc1cn(CC(=O)O)c2ccccc12,-4.0,8.2,-6.9,1,-10.9,1.1
CN(CC(=O)N1CC=C(c2ccccc2)CC1)S(=O)(=O)c1cnc[nH]1,98.7*,-12.6,11.5,0,95.4*,0
CC(Sc1ccccc1)C(=O)Nc1ccc(N2CCOCC2)cc1 (stereo unspecified),26.6,-4.4,5.1,0.7,11.8,0.9
COc1ccc(-c2nnc(SCc3nnc(-c4ccc(Cl)cc4)o3)n2-c2ccccc2)cc1,54.4*,-2.7,2.2,0.5,36.5,0.6
CN1CCC(=NNC(=O)C(=O)NC2CCCC2)CC1,-7.7,-7.2,4.7,1.1,-3.2,1
Cc1ccc(Cl)cc1N1CCN(S(=O)(=O)c2cnc[nH]2)CC1,96.7*,-4.0,7.3,0,99.2*,0
COc1cc(NC(=O)CN2C(=O)c3ccccc3S2(=O)=O)c(OC)cc1Cl,52.2*,4.7,-7.5,0.5,67.1*,0.3
CC1=C(CC/C(C)=N/NC(N)=S)C(C)(C)CCC1,/,-5.8,5.5,/,/,/
CNc1nc(-c2ccccc2)nnc1C(F)(F)F,-311.1,5.3,-7.5,4.1*,24.3,0.8
SMILES,CYP2C9 inh,sEH activator,sEH inh,CYP2C9 activ,CYP2C19 inhib,CYP2C19 act
O=C(Oc1nsnc1N1CCOCC1)N(c1ccccc1)c1ccccc1,45.3,/,/,0.5,37.1,0.6
N/C(=N\OC(=O)c1cccc(F)c1)c1ccccc1,-2.7,-1.7,5.7,1,0.3,1
O=C(NCC1CCCO1)c1cc(-c2ccncc2)nc2ccc(S(=O)(=O)N3CCOCC3)cc12 (stereo unspecified),69.6*,-1.5,2.9,0.3,72.0*,0.3
CC(NC(=O)NCCCn1ccnc1)(C(F)(F)F)C(F)(F)F,68.3*,/,/,0.3,90.8*,0.1
CS(=O)(=O)N(CC(=O)Nc1ccc2c(c1)OCCO2)c1ccc2c(c1)OCO2,57.6*,-4.3,5.9,0.4,87.8*,0.1
C=CCn1c(SCn2nnc3ccccc3c2=O)nnc1-c1ccc(F)cc1,23.5,/,/,0.8,99.1*,0
